Only some compounds are listed: those with a hit (about 10% of all), similar ones and a draw of the others.
MCF10A rerep – DNA re-replication induction in MCF 10a cells. MCF 10A DNA re-replication, Hoechst nuclear intensity, 48 h. Potency, µM (doses to about 46.1 µM), for inactives: at the highest dose activity, positive = re-replication, hits mostly activators. 350,000 compounds, 2.9% hits; also: % of control where 0% means no effect; nearly all actives have a fitted effect of over 50% in size
KB-V1 cytotox – KB-V1 MDR subline cytotoxicity; KB-V1 MDR cells viability, CellTiter-Glo, 72 h; Potency, µM (doses to about 46.1 µM), hits mostly cytotoxic; 400,000 compounds, 3.4% hits; AID 1347076; also: % is scaled to controls: 0 for no effect and ±100 for the full control effect; nearly all actives have a fitted effect of over 60% in size
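Potencies derive from concentration-effect curves fitted to normalized luminescence (CellTiter-Glo) of KB-V1 cells treated for 72 h at 37 degrees C in phenol-red-free DMEM containing 10% FBS.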
RORg inh – inhibitors of mouse ROR gamma transcriptional activity; Drosophila S2 Gal4-RORgamma UAS-luciferase reporter, 20 h; Potency, µM (series often up to 53.6 µM), for inactives: top-dose activity change, negative = inhibition, most hits filed as inhibitors; P51450; 310,000 compounds, 5.4% hits; also: % is scaled to controls: 0 for no effect and ±100 for the full control effect; nearly all actives have a fitted effect of over 60% in size
Target sequence (P51450 whole entry, looked up, the tested form may be a part): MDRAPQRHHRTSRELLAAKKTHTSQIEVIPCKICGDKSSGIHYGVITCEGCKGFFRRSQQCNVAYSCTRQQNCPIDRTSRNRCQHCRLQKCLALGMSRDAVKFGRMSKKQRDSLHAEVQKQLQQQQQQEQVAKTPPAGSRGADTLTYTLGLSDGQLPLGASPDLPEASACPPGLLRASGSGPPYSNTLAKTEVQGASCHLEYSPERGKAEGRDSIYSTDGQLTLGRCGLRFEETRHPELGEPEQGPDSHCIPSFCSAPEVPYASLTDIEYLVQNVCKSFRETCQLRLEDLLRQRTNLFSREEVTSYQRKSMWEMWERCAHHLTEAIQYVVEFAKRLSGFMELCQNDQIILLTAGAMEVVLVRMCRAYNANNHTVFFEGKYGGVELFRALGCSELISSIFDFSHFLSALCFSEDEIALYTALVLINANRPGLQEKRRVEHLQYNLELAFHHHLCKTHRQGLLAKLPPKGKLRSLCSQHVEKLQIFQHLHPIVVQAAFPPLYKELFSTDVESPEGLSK
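Using a luciferase readout, inhibitors were identified by reduced reporter activity in Drosophila cells coexpressing a copper-inducible Gal4–ROR gamma fusion and UAS-driven Photinus luciferase, incubated 20 hr after 700 uM copper sulfate.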
Gal4-VP16 FLuc – inhibits Gal4-VP16 luciferase reporter, ROR gamma counter-screen. Drosophila S2 Gal4-VP16 UAS-luciferase, luminescence, 20 h. Potency, µM (doses to about 53.6 µM), without a hit: top-dose activity, negative = inhibition, actives largely listed as inhibitors. 310,000 compounds, 3.5% hits;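 also: Gal4-VP16 expression switched on by copper sulfate through the metallothionein promoter; % is scaled to controls: 0 for no effect and ±100 for the full control effect; nearly all actives have a fitted effect of over 50% in size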
SW480 rereplic – induces DNA re-replication in SW480 colon adenocarcinoma cells | SW480 DNA re-replication, Hoechst DNA content imaging, 48 h | Potency, µM (highest dose often 46.1 µM), inactives show top-dose re-replication activation, actives largely listed as activators | 340,000 compounds, 1.8% hits; also: % of control where 0% means no effect; nearly all actives have a fitted effect of over 55% in size
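Treated cells incubate 48 hr (37 C, 5% CO2), are stained 40 min with Hoechst, and nuclear fluorescence is enumerated; a rise in nuclei with high DNA signal marks re-replication.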
KB-3-1 cytotox – kills parental KB-3-1 adenocarcinoma cells. AID 1347075. Potency, µM (titrated, usually from 46.1 µM), actives largely listed as cytotoxic. 400,000 compounds, 1.4% hits. KB-3-1 viability, CellTiter-Glo ATP luminescence, 72 h; also: % is scaled to controls: 0 for no effect and ±100 for the full control effect; nearly all actives have a fitted effect of over 60% in size
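Cytotoxicity in the drug-sensitive parental line KB-3-1 was scored as loss of CellTiter-Glo luminescence following 72 h incubation with compound. Values come from curve fitting of normalized concentration-response data.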
* marks the source's active call; other numbers are inactive results; i = inactive; ? = inconclusive; . = no result given; [ ] = remark or other dose. Calls follow the shape of the dose curve; as a rule, active = well fitted curve in the direction sought with a large enough effect; inconclusive = small, poorly fitted or top-dose-only effect, or another doubt; inactive = no such curve, though single readings can be large; an effect the other way counts as inactive or inconclusive. Potency is read from the fitted curve at half-maximal effect.

SMILES | MCF10A rerep | KB-V1 cytotox | RORg inh | Gal4-VP16 FLuc | SW480 rereplic | KB-3-1 cytotox
Cc1cc2nc(-c3ccc(SCc4ccccc4C#N)nc3)[nH]c2cc1C | 13% | 21µM* | 36% | -10%[0.365 µM] | ? | i
CCN(CC)CCOC(=O)c1ccc(N/C=C(/C#N)c2nc(-c3ccc4c(c3)OCO4)cs2)cc1 | 18µM* | i | -21% | -4% | ? | i
CCCCCCCCCCCCCCCC(=O)OCC(COP(=O)(O)O)OC(=O)CCCCCCCCCCCCCCC (centres undefined) | . | . | -2% | 8% | . | .
C=C(C)C(N)=O | . | . | 14% | 3% | . | .
COc1ccc(-c2nc(CSCC(=O)NCCC(C)C)c(C)o2)cc1OC | . | i | . | . | . | i
COc1ccc(CCNc2ncnc3c2[nH]c2cc(OC)c(OC)cc23)cc1OC | 18µM* | i | ? | ? | 18µM* | i
CC(=O)c1cccc(NS(=O)(=O)c2cc(-c3onc(C)c3C)ccc2C)c1 | . | ? | . | . | . | 15µM*
O=C1N/C(=N/N=C/c2ccco2)SC1Cc1ccccc1 (centres undefined) | -5% | i | 1µM* | 2.5µM* | -4% | i
COC(=O)C(CC(C)C)N(Cc1cc(OC)cc(OC)c1)S(=O)(=O)c1ccccc1Br (centres undefined) | 19% | i | . | . | 21µM* | i
Cc1nn(Cc2ccccc2)c(C)c1C(=O)NCCN1C(=O)S/C(=C\c2ccccc2)C1=O | 26µM* | ? | ? | -24% | ? | i
Cc1cc(N2CCCC2)ccc1/C=C1\NC(=S)N(C)C1=O | 17% | ? | -42% | 2.5µM* | 34% | i
Cn1c(=O)c(-c2ccc(F)cc2)nc2cnc(Nc3ccccc3)nc21 | . | . | -37% | -14% | . | .
CN(Cc1nc2ccccc2n1C)c1ccccc1 | 0% | i | 11µM* | ? | 0% | i
S=c1[nH]nc(-c2cccnc2)n1-c1ccc2c(c1)OCCO2 | -31% | i | ? | 25% | -21% | i
COc1cc(/C=C(\C#N)c2nc3ccccc3o2)ccc1O | 18µM* | i | -31% | -17% | 17% | i
COc1ccc(N2CCN(CCNC(=O)c3ccc4nc5ccccc5c(=O)n4c3)CC2)cc1 | -4% | i | -3% | 0% | -2% | i
NS(=O)(=O)c1cccc(NC(=O)CSc2nn(-c3ccccc3)c(=S)s2)c1 | 2% | i | ? | -18% | -1% | i
Cc1ccc(Cn2c(C3CCCN3c3nc(-c4cc(Cl)c(N)c(Cl)c4)cs3)nc3cc(C(=O)NCCCO)ccc32)cc1 (centres undefined) | ? | i | . | . | 17%[9.22 µM] | i
Cc1cc(Cl)ccc1NC(=S)NCCC(c1ccccc1)c1ccccc1 | 13µM* | ? | 7.1µM* | 6.3µM* | 0%[9.22 µM] | ?
Cc1nc2ccc(S(=O)(=O)N(CC(=O)Nc3cccc(C)c3C)Cc3ccccc3)cc2s1 | . | i | . | . | . | i
CCC(C)Oc1ccc(/C=C/c2[nH]c(=O)[nH]c(=O)c2[N+](=O)[O-])cc1OC (centres undefined) | ? | i | 29% | 5% | 21µM* | i
CCN(C(=O)c1cccn(Cc2ccccc2C)c1=O)c1ccccc1 | . | ? | . | . | . | i
O=[N+]([O-])c1ccc(O)c(C=Nc2cccc3ccccc23)c1 | 16% | i | -25% | -12% | 1% | i
CCOc1ccc(/C=C/c2ccnc3ccccc23)cc1OCC | . | ? | . | . | . | i
O=C(C[n+]1ccccc1)Nc1ccccc1C(F)(F)F | 3.3µM* | i | -22% | -5% | -55% | i
SMILES | MCF10A rerep | KB-V1 cytotox | RORg inh | Gal4-VP16 FLuc | SW480 rereplic | KB-3-1 cytotox
O=C(NC(=S)Nc1ccc(N2CCOCC2)cc1)c1ccccc1 | 9% | i | 8.9µM* | ? | -14% | i
NC(=O)c1c(NC(=O)C2COc3ccccc3O2)sc2c1CCN(Cc1ccccc1)C2 (centres undefined) | 23µM* | ? | -7% | -25% | ? | ?
C[S+](C)CC[C@H](N)C(=O)O | 3% | . | -5% | -8% | -1% | .
CN(Cc1nc(-c2ccncc2)no1)S(=O)(=O)c1ccc(Cl)cc1 | -6% | 15µM* | 1% | -19% | -5% | i
Cc1ccc(Cl)cc1NC(=O)CSc1nc2ccccc2c2nc(-c3ccccc3)nn12 | . | i | . | . | . | i
Cn1cccc1C(=O)NC(=O)CSc1nc2ccccc2s1 | 16% | i | 5% | 11% | ? | i
CCCCCCCCCCCCC/C=C\[C@@H](O)[C@H](CO)NC(C)=O | . | . | 12% | -3% | . | .
Cc1cc(C)c(C#N)c(N2CCN(Cc3ccc4c(c3)OCO4)CC2)n1 | 15% | ? | 6% | -5% | 1% | i
O=C(CSc1nnc(SCc2cccc3ccccc23)s1)c1ccc2c(c1)OCO2 | 0% | 18µM* | -11% | 4% | -5% | i
CCNc1cc(N2CCN(S(=O)(=O)c3ccc4c(c3)CCCC4)CC2)ccc1[N+](=O)[O-] | 18% | 1.5µM* | 20% | -3% | 3% | i
Cc1cccc(C)c1NC(=O)C(CCc1ccccc1)n1c(=O)c(-c2cc3ccccc3[nH]2)nc2ccccc21 (centres undefined) | . | 21µM* | . | . | . | ?
COc1ccc(CCCc2n[nH]c(=S)o2)cc1 | -21% | i | 13µM* | 5%[10 µM] | ? | i
Cc1ccc(C(=O)NC(=S)Nc2cccc3c(C)cc(C)nc23)cc1 | ? | 15µM* | 1µM* | 4.5µM* | -1% | ?
O=C(Oc1ccccc1C(=O)Nc1ccccc1)c1ccccc1Br | 5.2µM* | 16µM* | 41% | -27% | 15µM* | 12µM*
O=C(COc1ccccc1Cl)Nc1ccc(Cl)c(-c2nc3ccccc3o2)c1 | . | i | . | . | . | i
